The list is not random: actives were taken first. Their share in the collection is about 2.8%.
TROY signal inh: TROY signaling inhibition; inhibition, % at 10 µM; 0.98% of 360,000 active; Q293 LMP1-TROYcd NF-kB luciferase reporter, 4 h; AID 1347056;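 active = compounds whose plate-normalised and pattern-corrected inhibition of the luciferase reporter signal at the single screening dose is 50% or more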
LGR2 antag: blocks bursicon-induced cAMP signaling via Drosophila LGR2; HEK293 LGR2, CRE-luciferase, bursicon-stimulated, 4 h; inhibition, % at 9.99 µM; 0.35% of 380,000 active; AID 720647;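 active = drop in luminescence signal, shown as inhibition above about 50% in the replicate tests, limit read from the data, passing the limit was not always enough; inconclusive = probably only some replicates passing the limit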;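 also: agonist challenge used bursicon conditioned medium at about half maximal strength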
EWS-Fli block: EWS/Fli transcriptional activity inhibition. A673 NR0B1-luciferase reporter, viability-normalised. inhibition, % at 12.6 µM. 0.67% of 350,000 active;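 active = mean inhibition of at least 50% after viability correction, with every replicate also passing that limit; inconclusive = mean reaches 50% but only one of two replicates passes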;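 also: firefly luciferase signal divided by Alamar Blue viability fluorescence both relative to DMSO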
PAX8 inh HTS: inhibitors of PAX8 transcriptional activity in RMG-I cells; AID 652154; 1.2% of 360,000 active; RMG-I TPO-luciferase reporter, SteadyGlo, 24 h; inhibition, % at 12.6 µM;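 active = mean replicate inhibition at least 60% with every replicate also reaching 60%; inconclusive = only one of the two criteria is met; inactive = mean below 60% and not all replicates reaching 60%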;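 also: luciferase light reporting Pax8 driven TPO promoter activity; plate controls were median of neutral control wells for no effect and mitoxantrone controls for full effect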
TWEAK Fn14 block: blocks TWEAK-Fn14 interaction in a reporter cell assay | TWEAK-stimulated Fn14 reporter cells, luciferase luminescence, 8 h | inhibition, % at 10 µM | 2% of 360,000 active; in the data active = inhibition above about 50%
Starred values were filed as active, the others as inactive; ? = inconclusive; · = no result shown.

SMILES | TROY signal inh | LGR2 antag | EWS-Fli block | PAX8 inh HTS | TWEAK Fn14 block
Cc1cccc(NC2=C/C(=N/S(=O)(=O)c3cccs3)c3ccccc3C2=O)c1 | 32 | -3 | · | -2 | 97*
O=C1NC(=S)S/C1=C\c1cc2ccccc2nc1N1CCCCC1 | 59* | 6 | 19 | 14 | 22
Nc1ccc(OC(=O)Nc2ccc(O)cc2)cc1 | -4 | -33 | 33 | -44 | 66*
Cc1ccc2c(c1)[C@H]1[C@H](CO2)[C@H](c2ccccc2)[C@]2(C)C(=O)Nc3ccc(F)cc3C(=O)N12 | 19 | · | 56* | 41 | 11
COc1ccc(/C=C2\CN(Cc3ccccc3)C/C(=C\c3ccc(OC)cc3OC)C2=O)c(OC)c1 | -8 | · | · | 93* | 44
COc1ccc2c3c(cccc13)C(=O)CC2 | 28 | 30 | 10 | -5 | 63*
c1ccc(-n2nnnc2-n2cnc3ccccc32)cc1 | 31 | -6 | 6 | · | 54*
O=C(C1CCC1)N1C[C@@H]2N[C@H](C1)C2c1ccc(/C=C/c2ccccc2)cc1 (some centres not stated) | · | -2 | -9 | · | ·
CCCc1cn(CC[C@@H]2CC[C@@H](NC(=O)Cc3cccnc3)[C@@H](CO)O2)nn1 | · | 5 | 0 | 8 | ·
O=C(COC(=O)C1=COCCO1)Nc1cccc(Oc2ccccc2)c1 | 6 | · | · | -5 | -10
COc1ccc(C(=O)Nc2ccc3ccccc3n2)c(OC)c1OC | 72* | 89* | 55* | 12 | 88*
CC(C)CC(=O)Nc1ccc2oc(-c3ccncc3)nc2c1 | -56 | · | · | · | -21
COc1ccc(NC2=C(C(C)=O)C(c3ccc(OC)c(OC)c3)C(C(C)=O)C(C)(O)C2)cc1 (configuration not stated) | 38 | · | · | 0 | 54*
Fc1ccccc1-c1nc(-c2ccccc2)no1 | -9 | · | · | -115 | 28
CCCc1nnc(NC(=O)C(=O)NCCN(C)C)s1 | -4 | -6 | 4 | 7 | 9
N#Cc1c(SCc2ccc(Cl)cc2)sc(C(=O)c2ccccc2)c1N | -1 | · | · | · | 89*
CC(=O)CC1c2cc(F)ccc2C=C(c2ccsc2)N1c1ccc(C#CC2(O)CCCCC2)cc1 (configuration not stated) | -13 | -23 | 10 | 25 | 57*
COc1ccccc1S(=O)(=O)N(C)C[C@@H]1Oc2cc(C#CCC3CCCC3)ccc2S(=O)(=O)N([C@@H](C)CO)C[C@H]1C | · | 5 | -3 | 73* | ·
Cc1cccc(C(=O)NC(=S)Nc2ccc(S(=O)(=O)N3CCCCC3)cc2)c1 | 2 | · | · | · | 51*
COc1cccc(CNC(=O)c2cc3c(C)nc4ccccc4c3o2)c1 | 44 | 8 | 13 | 22 | 52*
C[C@H](CO)N1C[C@H](C)[C@@H](CN(C)Cc2ccc3c(c2)OCO3)Oc2ccc(NC(=O)Nc3cccc4ccccc34)cc2CC1=O | · | -19 | 3 | -17 | ·
OCCN(CCO)c1ccc2ccccc2c1 | 16 | 20 | -10 | 5 | 20
COc1ccc(NC(=O)C2(C)Cc3c(-c4cccc(NC(C)=O)c4)ccnc3O2)cn1 (configuration not stated) | 1 | -13 | 59* | · | 20
CCCN1C[C@@H](C)[C@H](OC)CN(C)C(=O)c2cc(NC(=O)NC3CCCCC3)ccc2OC[C@@H]1C | · | -22 | 7 | -18 | ·
Cc1cc(-c2nnc(SCC(=O)Nc3ccccc3C(F)(F)F)o2)c(C)n1-c1ccccc1 | 70* | · | · | · | 92*
SMILES | TROY signal inh | LGR2 antag | EWS-Fli block | PAX8 inh HTS | TWEAK Fn14 block
C[C@@H]1CN([C@H](C)CO)C(=O)CCCn2cc(nn2)CO[C@@H]1CN(C)Cc1ccc2c(c1)OCO2 | · | 5 | -5 | · | ·
O=C(C[C@H]1CC[C@H]2[C@@H](COC[C@@H](O)CN2S(=O)(=O)c2cccc(Cl)c2)O1)Nc1ccc(-c2ccccc2)cc1 | · | 3 | -2 | 87* | ·
COCC(=O)N(C)C[C@@H]1Oc2cc(C#CCC3CCCC3)ccc2S(=O)(=O)N([C@@H](C)CO)C[C@@H]1C | · | 10 | 3 | 74* | ·
CO[C@H]1CN(C)C(=O)c2cc(NC(=O)Nc3ccccc3F)ccc2OC[C@H](C)N(C(C)=O)C[C@@H]1C | · | -2 | -9 | 0 | ·
O=C(C[C@H]1CC[C@@H](NC(=O)c2ccccn2)[C@H](CO)O1)NCc1cccc(F)c1 | · | -6 | -1 | 4 | ·
NC(=O)NC(=O)CSc1nc2sc(-c3ccccc3)cc2c(=O)n1-c1ccccc1 | 13 | 18 | -8 | -3 | 58*
CCc1ccc(-n2c(SCC(=O)Nc3cc(C)[nH]n3)nc3[nH]ncc3c2=O)cc1 | · | · | · | · | 98*
CCn1c(=NC(=O)CCS(=O)(=O)c2ccccc2)sc2cccc(OC)c21 | 41 | 1 | · | 16 | 58*
CCS(=O)(=O)N1CC(=O)N2[C@H](CO)[C@@H](c3ccc(-c4ccc(C)cc4)cc3)[C@H]2C1 | · | -6 | 0 | -6 | ·
C[C@H](CO)N1C[C@H](C)[C@H](CN(C)C(=O)Nc2ccc(C(F)(F)F)cc2)Oc2ccc(NS(=O)(=O)c3ccc(F)cc3)cc2C1=O | · | -16 | -15 | -17 | ·
CC(C)(C)c1ccccc1NC(=O)c1ccc2c(c1)SC1=NS(=O)(=O)CCN12 | -15 | -1 | 6 | 16 | -4
CN(c1ccccc1)c1ccc(/C=C(/CCC(=O)O)c2nc3ccccc3s2)cc1[N+](=O)[O-] | 57* | 18 | -4 | -6 | 42
Cc1cc(C)nc(Nc2nc(C(N)Cc3ccc(C(F)(F)F)cc3)cs2)n1 (configuration not stated) | -4 | 4 | 21 | 9 | -110
O=C(Nc1cccc(Br)c1)c1ccc(Cl)c(S(=O)(=O)N2CCOCC2)c1 | 45 | 13 | 5 | · | 77*
CO[C@@H]1CC[C@@H]2CCN(C)C(=O)C[C@@H](c3ccccc3)CN(C)C(=O)c3cc(C#N)ccc3OC[C@H]1O2 | · | 16 | 3 | -3 | ·
COc1ccc(S(=O)(=O)NCc2ccccn2)cc1NC(=O)c1ccccc1C | 2 | 6 | 60* | 15 | 14
Cc1[nH]nc(S(=O)CC(=O)O)c1[N+](=O)[O-] (configuration not stated) | 88* | 28 | 22 | 8 | 61*
Cc1cc(C)c2c(N)c(C(=O)NN3CC(=O)N(c4ccccc4F)CC3=O)sc2n1 | -4 | -15 | · | · | 103*
Cc1c(/C(O)=C2\C(=O)C(=O)N(CCN(C)C)C2c2ccco2)cnn1-c1ccccc1 (configuration not stated) | 4 | · | · | -105 | 42
Cc1cccc(-c2ccc([C@@H]3[C@H]4CN(S(=O)(=O)c5cccc(F)c5)CC(=O)N4[C@H]3CO)cc2)c1 | · | 3 | -3 | 19 | ·
CCOC(=O)N1CCN(S(=O)(=O)c2ccc(C(=O)Nc3nc4ccccc4s3)cc2)CC1 | 8 | 2 | 16 | · | 35
O=C(C[C@H]1CC[C@@H]2[C@H](COC[C@H](O)CN2C(=O)Nc2cccc(F)c2)O1)NCCCN1CCOCC1 | · | -16 | -44 | -33 | ·
Cn1cc(C(=O)c2ccc(Cl)cc2Cl)cc1C(=O)N/N=C(\N)COc1ccccc1 | · | · | · | · | 16
CCCCCCCNC(=O)C1(CC2CC(c3cccc(Br)c3)=NO2)CCN(C(=O)Cc2ccc(F)cc2)CC1 (configuration not stated) | 17 | · | · | · | -13
COc1ccc(C[C@H]2CN3C(=NC[C@@H]3Cc3ccccc3)N2CCNC(=O)CCC2CCCCC2)cc1 | -8 | 82* | ? | 45 | -19
CCC(=O)Nc1ccc2c(c1)C(=O)N(C)C[C@H](OC)[C@H](C)CN(CC1CC1)[C@@H](C)CO2 | · | 10 | 4 | -11 | ·

Bioassay records deposited in PubChem BioAssay by several laboratories.
